In PubChem BioAssay (NCI):
This is part of a sample that, as a whole, favours compounds with a hit. Of some 83,000 tested, about 20% had one in any assay.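 Compound tested at a single concentration for 48 hours in 96-well plates; a percent growth value below 10 was scored as active.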 Calls of active or inactive are those of the source.

Legend:
Assay in all cases: NCI-60 one-dose screen, 48 h (100 = growth as untreated, 0 = no growth, -100 = all killed)
Conditions in all cases: 10 µM unless noted
NCI-H23 lung = test system: NCI-H23 lung
NCI-H226 lung = test system: NCI-H226 lung
NCI-H322M lung = test system: NCI-H322M lung
HOP-62 NSCLC = test system: HOP-62 NSCLC
NCI-H460 lung = test system: NCI-H460 lung
HOP-92 NSCLC = test system: HOP-92 NSCLC
NCI-H522 lung = test system: NCI-H522 lung
A549/ATCC NSCLC = test system: A549/ATCC NSCLC
786-0 renal = test system: 786-0 renal
COLO 205 colon = test system: COLO 205 colon
DU-145 prostate = test system: DU-145 prostate
K-562 leukemia = test system: K-562 leukemia
MALME-3M melanoma = test system: MALME-3M melanoma
MDA-MB-231 breast = test system: MDA-MB-231 breast
RXF 393 renal = test system: RXF 393 renal
SF-268 CNS = test system: SF-268 CNS
SF-295 CNS = test system: SF-295 CNS
SF-539 CNS = test system: SF-539 CNS
UACC-257 melanoma = test system: UACC-257 melanoma
M14 melanoma = test system: M14 melanoma

Measured: growth

C[C@]12CCc3nc(Nc4ccccc4)sc3C1=CC[C@@H]1[C@@H]2CC[C@]2(C)/C(=N/NC(N)=S)CC[C@@H]12
active: 786-0 renal -49.8% | K-562 leukemia 9.46% | RXF 393 renal -8.56%
inactive: NCI-H23 lung 59.7% | NCI-H226 lung 15.6% | NCI-H322M lung 81.9% | HOP-62 NSCLC 68.2% | NCI-H460 lung 70.3% | HOP-92 NSCLC 85.4% | NCI-H522 lung 32.5% | A549/ATCC NSCLC 43.1% | COLO 205 colon 58.1% | DU-145 prostate 36.3% | MALME-3M melanoma 69.5% | MDA-MB-231 breast 56.3% | SF-268 CNS 49.3% | SF-295 CNS 21.2% | SF-539 CNS 37.3% | UACC-257 melanoma 67.9% | M14 melanoma 73.1%

CCN(CC)c1ccc2cc(C(Nc3ccc(C)cc3)c3nnnn3C(C)(C)C)c(=O)oc2c1 (stereo unspecified)
inactive: NCI-H23 lung 95.1% | NCI-H226 lung 85% | NCI-H322M lung 103% | HOP-62 NSCLC 103% | NCI-H460 lung 91.9% | HOP-92 NSCLC 81% | NCI-H522 lung 82.8% | A549/ATCC NSCLC 85.4% | 786-0 renal 96% | COLO 205 colon 110% | DU-145 prostate 105% | K-562 leukemia 87.5% | MALME-3M melanoma 105% | MDA-MB-231 breast 84.5% | RXF 393 renal 87.3% | SF-268 CNS 92.6% | SF-295 CNS 102% | SF-539 CNS 103% | UACC-257 melanoma 104%

CC1(C)C(=O)/C(=C\c2cccnc2)C[C@]2(C)[C@H]3CC[C@@H]4[C@H]5[C@H](C(=O)/C=C/c6cccnc6)CC[C@]5(C(=O)O)CC[C@@]4(C)[C@]3(C)CC[C@@H]12
active: NCI-H23 lung -60.4% [100 µM] | NCI-H226 lung -37.4% [100 µM] | NCI-H322M lung -97.2% [100 µM] | HOP-62 NSCLC -66.8% [100 µM] | NCI-H460 lung -43.9% [100 µM] | HOP-92 NSCLC -63.5% [100 µM] | NCI-H522 lung -71.6% [100 µM] | A549/ATCC NSCLC -13.6% [100 µM] | 786-0 renal -39.5% [100 µM] | COLO 205 colon -55.9% [100 µM] | DU-145 prostate -80.6% [100 µM] | K-562 leukemia 6.57% [100 µM] | MALME-3M melanoma -73.8% [100 µM] | MDA-MB-231 breast -34.6% [100 µM] | RXF 393 renal -61.9% [100 µM] | SF-268 CNS -34.9% [100 µM] | SF-295 CNS -75.8% [100 µM] | SF-539 CNS -56.9% [100 µM] | UACC-257 melanoma -52% [100 µM]

C=C(C)[C@@H]1CC[C@]2(C)[C@H](CC[C@@H]3[C@@H]([C@@](C)(O)CCC=C(C)C)CC[C@]32C)[C@@]1(C)CCC(=O)N1CCN(C)CC1
active: NCI-H23 lung -72% [100 µM] | NCI-H226 lung -72% [100 µM] | NCI-H322M lung -97.5% [100 µM] | HOP-62 NSCLC -93% [100 µM] | NCI-H460 lung -82.2% [100 µM] | HOP-92 NSCLC -89.9% [100 µM] | NCI-H522 lung -81.1% [100 µM] | A549/ATCC NSCLC 0.566% [100 µM] | 786-0 renal -92.7% [100 µM] | COLO 205 colon -80.8% [100 µM] | DU-145 prostate -80% [100 µM] | K-562 leukemia 1.77% [100 µM] | MALME-3M melanoma -89.6% [100 µM] | MDA-MB-231 breast -95.8% [100 µM] | RXF 393 renal -93.7% [100 µM] | SF-268 CNS -79.4% [100 µM] | SF-295 CNS -88.7% [100 µM] | SF-539 CNS -94% [100 µM] | UACC-257 melanoma -59.9% [100 µM] | M14 melanoma -70.5% [100 µM]

Cn1cc(-c2noc(C(=O)c3cn(C)c4ncc(Br)cc34)n2)c2ccccc21
inactive: NCI-H23 lung 97.7% | NCI-H226 lung 99.3% | NCI-H322M lung 91% | HOP-62 NSCLC 102% | NCI-H460 lung 99.8% | HOP-92 NSCLC 37.6% | NCI-H522 lung 91.6% | A549/ATCC NSCLC 99.3% | 786-0 renal 91.3% | COLO 205 colon 107% | DU-145 prostate 100% | K-562 leukemia 102% | MALME-3M melanoma 80.5% | MDA-MB-231 breast 79.1% | RXF 393 renal 104% | SF-268 CNS 94.6% | SF-295 CNS 101% | SF-539 CNS 87.1% | UACC-257 melanoma 96.7%

Cn1cc(-c2noc(-c3cn(C)c4ncc(F)cc34)n2)c2ccccc21
inactive: NCI-H23 lung 75.1% | NCI-H226 lung 76.7% | NCI-H322M lung 41.3% | HOP-62 NSCLC 36.3% | NCI-H460 lung 22.9% | HOP-92 NSCLC 62% | NCI-H522 lung 66.2% | A549/ATCC NSCLC 37.9% | 786-0 renal 33.6% | COLO 205 colon 66.7% | DU-145 prostate 79.2% | K-562 leukemia 77% | MALME-3M melanoma 66% | MDA-MB-231 breast 55.1% | RXF 393 renal 73.1% | SF-268 CNS 71.4% | SF-295 CNS 49.6% | SF-539 CNS 75.2% | UACC-257 melanoma 101% | M14 melanoma 71.7%

CCN(CC)c1ccc(/C=C/C=C2\NC(=O)NC2=O)cc1
active: NCI-H522 lung -36% | 786-0 renal 9.14% | RXF 393 renal 2.31%
inactive: NCI-H23 lung 49.8% | NCI-H226 lung 69% | NCI-H322M lung 63.3% | HOP-62 NSCLC 45.3% | NCI-H460 lung 19.7% | HOP-92 NSCLC 31.1% | A549/ATCC NSCLC 37.2% | COLO 205 colon 33.7% | DU-145 prostate 40.8% | K-562 leukemia 13.9% | MALME-3M melanoma 51.8% | MDA-MB-231 breast 64.1% | SF-268 CNS 54.8% | SF-295 CNS 24.1% | SF-539 CNS 10.4% | UACC-257 melanoma 43%
